This excerpt belongs to a sample that is enriched for hits.
Marburg entry inh: inhibitors of Marburg virus binding or cell entry. AID 540276. Marburg virus pseudotyped entry inhibition, cell reporter. Potency, µM (doses to about 37.8 µM), without a hit: at the highest dose activity change, negative = inhibition, usual class: inhibitors. 1.8% of 300,000 active; calls by dose curve; tested in HEK293 cells; note: potency is the fitted concentration of half-maximal effect; % is set by controls: 0 for no effect and ±100 for the full control effect
CHX counter: counter-screen for Shiga toxin inhibitors: cycloheximide protein synthesis inhibition; cell reporter, cycloheximide protein synthesis inhibition counterscreen; max response, %; 12% of 300,000 active; AID 2314; in the data active = max response mostly above about 13%, no sharp cut-off; inactive = mostly below about 14%; note: read at 38.3 µM for the half of the compounds with a filed dose; 0% is about no effect
Shiga toxin inh: blocks Shiga toxin action in Vero cells; 9.2% of 290,000 active; Vero cells, Shiga toxin protein synthesis inhibition reporter; inhibition, % at 38.7 µM; AID 2315; in the data active = inhibition mostly above about 28%, no sharp cut-off; inactive = mostly below about 43%; note: 0% is about no effect
Vaccinia mCherry: inhibitors of vaccinia virus infection (mCherry reporter signal); Vaccinia virus mCherry reporter infection, fluorescence; Potency, µM (series often up to 36.5 µM), for inactives: at the highest dose activity change, negative = inhibition, most hits filed as inhibitors; 0.63% of 310,000 active; calls by dose curve; tested in A549 cells; note: potency is the fitted concentration of half-maximal effect; % is set by controls: 0 for no effect and ±100 for the full control effect; nearly all actives have a fitted effect of over 35% in size
Lassa entry inh: inhibitors of Lassa virus binding or cell entry; AID 540256; 1.2% of 300,000 active; Potency, µM (doses to about 37.9 µM), inactives show at the highest dose activity change, negative = inhibition, actives largely listed as inhibitors; Lassa virus pseudotype entry inhibition, cell reporter; calls by dose curve; tested in HEK293 cells; note: potency is the fitted concentration of half-maximal effect; % is set by controls: 0 for no effect and ±100 for the full control effect; nearly all actives have a fitted effect of over 50% in size
VACV Venus inh: vaccinia inhibition (Venus reporter); Vaccinia virus Venus reporter expression, fluorescence; Potency, µM (doses to about 36.5 µM), without a hit: at the top dose activity change, negative = inhibition, usual class: inhibitors; 0.46% of 330,000 active; calls by dose curve; tested in A549 cells; note: potency is the fitted concentration of half-maximal effect; % is set by controls: 0 for no effect and ±100 for the full control effect; nearly all actives have a fitted effect of over 30% in size
Active calls of the source: *; ! = not active in a repeat; [ ] = dose if it differs, or a comment.

CCN(CCCNC(=O)c1nn(C)c2c1CS(=O)(=O)c1ccccc1-2)Cc1ccccc1 was read as CHX counter -3, Shiga toxin inh 3, Vaccinia mCherry -6%[7.34 µM] and VACV Venus inh -5%[7.34 µM].
c1nnc(-c2ccc3c(c2)OCO3)o1 was read as Marburg entry inh 0%[46.1 µM], CHX counter 8, Shiga toxin inh 21, Vaccinia mCherry -2%, Lassa entry inh 5% and VACV Venus inh 8%.
Screening O=C(CCSCCC(=O)NN=Cc1ccccc1O)NN=Cc1ccccc1O returned Marburg entry inh inconclusive, Vaccinia mCherry inactive, Lassa entry inh -8% and VACV Venus inh -17%.
Cc1ccc(Nc2nc(-c3ccncc3)nc3ccccc23)cc1 was read as Marburg entry inh 2.2µM*, CHX counter -2, Shiga toxin inh 25, Vaccinia mCherry inconclusive, Lassa entry inh 1% and VACV Venus inh -1%.
For CC(C)n1nnnc1SCC(=O)NCc1ccc2c(c1)OCO2 the results were Marburg entry inh -10%[46.1 µM], CHX counter 7, Shiga toxin inh -2, Vaccinia mCherry -7%, Lassa entry inh -18% and VACV Venus inh -7%.
`Cc1cc(C)c(C)c(OCC(=O)O/N=C(\N)c2cccnc2)c1` gave CHX counter 6 and Shiga toxin inh 0.
For COC(=O)C1C(=O)c2c([nH]c(C(=O)OC3CCCCCC3)c2C)CC1C (configuration not stated) the results were Marburg entry inh -1%, CHX counter 25*, Shiga toxin inh 57*, Vaccinia mCherry 0% and VACV Venus inh -7%.
Screening COc1ccc(C(=O)N2CCOc3ccc(CN4CCN(c5ccccn5)CC4)cc3C2)o1 returned Vaccinia mCherry -7% and VACV Venus inh -3%.
Screening CC(Cc1cccs1)NC(=O)Nc1ccc([N+](=O)[O-])cc1 (configuration not stated) returned CHX counter 30* and Shiga toxin inh 73*.
Screening CSC1=C(C#N)[C@H](c2ccc(C)s2)CC(=O)N1 returned Marburg entry inh 0%.
For CN1CCN(c2nc(-c3cccs3)cs2)CC1 the results were Marburg entry inh inconclusive, CHX counter 27*, Shiga toxin inh 61, Vaccinia mCherry -6%, Lassa entry inh 15% and VACV Venus inh -3%.
For O=C(NCCCc1ccccc1)c1cnc2n(c1=O)CCS2 the results were Marburg entry inh inconclusive, CHX counter 38*, Shiga toxin inh 63* and Lassa entry inh inconclusive.
`COc1cccc(CNC(=O)Cn2c(SCC(=O)Nc3ccc(C)c(C)c3)nc3ccccc32)c1` gave Vaccinia mCherry -29%, Lassa entry inh -2%[46.1 µM] and VACV Venus inh -25%.
Screening C/C(=N\NC(=O)CN1CCCCC1)c1cccc([N+](=O)[O-])c1 returned Marburg entry inh inconclusive, Vaccinia mCherry -8%, Lassa entry inh inconclusive and VACV Venus inh -5%.
`O=C1C(=O)c2ccccc2C(O)=C1c1ccccc1F` gave Marburg entry inh -14%, CHX counter -7, Shiga toxin inh 3, Vaccinia mCherry inactive, Lassa entry inh 4% and VACV Venus inh -3%.
Screening CC1CN(C(=O)CSc2cn(CC(=O)N3CCOCC3)c3ccccc23)CC(C)O1 (configuration not stated) returned Marburg entry inh 26%[46.1 µM], CHX counter 13, Shiga toxin inh -3, Vaccinia mCherry inactive, Lassa entry inh inconclusive and VACV Venus inh -6%.
Screening COc1ccc(S(=O)(=O)N2CCCCC2)cc1NC(=O)CCCOc1ccc(C)cc1 returned Marburg entry inh inconclusive, Vaccinia mCherry inactive, Lassa entry inh -29% and VACV Venus inh -4%.
Screening Cc1cccc(-c2nc(N3CCN(c4ccc(F)cc4)CC3)c3ccccc3n2)c1 returned Vaccinia mCherry -9%, Lassa entry inh -14%[46.1 µM] and VACV Venus inh -6%.
CCc1cnc2c(c1SC(C(C)=O)C(=O)N(C)C)c(=O)n(C)c(=O)n2C (configuration not stated) was read as Vaccinia mCherry -4%, Lassa entry inh 0%[46.1 µM] and VACV Venus inh -3%.
Screening CNc1c([N+](=O)[O-])cnn1-c1ccccc1Cl returned Marburg entry inh -9%, CHX counter 15*, Shiga toxin inh 6 and Lassa entry inh 7%.
Cc1ccc(CSc2ncnc3ccccc23)cc1 was read as Marburg entry inh 15%[46.1 µM], CHX counter 21*, Shiga toxin inh 34, Vaccinia mCherry -17%, Lassa entry inh 26%[46.1 µM] and VACV Venus inh -16%.
COc1ccccc1CN(Cc1nc2ccccc2c(=O)[nH]1)C(=O)Nc1cccc(C)c1 was read as Marburg entry inh inconclusive, CHX counter 19*, Shiga toxin inh 44*, Vaccinia mCherry inactive, Lassa entry inh -18% and VACV Venus inh -1%.
Screening O=C(Cn1cc(C(F)(F)F)cc(Cl)c1=O)Nc1ccc(N2CCOCC2)cc1 returned Marburg entry inh -14%[46.1 µM], CHX counter -2, Shiga toxin inh -10, Vaccinia mCherry 1%, Lassa entry inh -11% and VACV Venus inh 0%.
COc1ccc(CCN2CC(C(=O)N(C)Cc3ccc(C)o3)CCC2=O)cc1 (configuration not stated) was read as Marburg entry inh inconclusive, CHX counter 38*, Shiga toxin inh 74*, Vaccinia mCherry -3%, Lassa entry inh inconclusive and VACV Venus inh -13%.
`Cc1ccsc1CN(C)C(=O)CCc1nnc(COc2ccccc2)o1` gave Marburg entry inh -5%[46.1 µM], CHX counter 35*, Shiga toxin inh 56*, Vaccinia mCherry -1%, Lassa entry inh 28% and VACV Venus inh -7%.
`Cc1cc(C)n(-c2nc3ccccc3s2)n1` gave Marburg entry inh inconclusive, CHX counter 56*, Shiga toxin inh 109* and Lassa entry inh 16%.
Screening CC1CCN(S(=O)(=O)c2ccc3c(c2)N(CC(=O)NCCCOC(C)C)C(=O)CO3)CC1 returned Marburg entry inh -24%[46.1 µM], CHX counter -2, Shiga toxin inh -11, Vaccinia mCherry -18%, Lassa entry inh 1%[46.1 µM] and VACV Venus inh -7%.
`Fc1ccc(OCc2cc(-c3ccccc3)no2)cc1` gave CHX counter 69* and Shiga toxin inh 90*.
